Results as given in the OligoGym collection.

The sequences below were run against SEMA6D (assay: pooled miR-30 sensor sort-seq; sequence = guide strand). Details: shRNA.
Further: reference of the scale not given here.

Sequence | sensor-assay potency score (higher = more potent)
TTTTACATGATCCATAACGCTC | -0.732
TTTCTTTCCTTGAAGCTCCATG | -0.704
TTGAATAGTGATAGTCGACAGT | -0.481

What follows are sequences tested against SENP1 in the same assay as above. Details: shRNA.

Sequence | sensor-assay potency score (higher = more potent)
TATCAGTTAATTTATGACCTTT | 0.136
TAATAGGTAATATTCTTCTTTC | -0.79
TGTACTAACATGTCGCCTCTGA | 0.2
TACTGGAACTAAGACATCGAGA | -0.808
TAGAGTTTGAATATCTTTGCGT | 0.243
TTTACTTCGCTCCATCAGCATA | -1.5
AACAGTAACAGGAATCTCCTTT | -0.105
TTGATTGGTCTGTCTTTGGTAA | -0.497
TATTGCAAGAGTATTCTGCAGG | -0.448
TTCACTGAGAACTTCATCCTGA | 0.885
TTGAACTGTCTCTTCTGCTGTA | 0.936
TTATCTGAGTAATAGCTTGGAT | 0.0199

The sequences below were run against SERPINB7 in the same assay as above. Details: shRNA.

Sequence | sensor-assay potency score (higher = more potent)
ATTTCCTTGATTGTCATCCATC | -1.25
TAGAAGAGTTTCCATATCCTGA | 0.0524
TTCTTCTCTATCTTGAACTGAG | -0.146
TTTTCTACAATATTACTTCCTG | 0.325
TTCTACAATATTACTTCCTGTG | -0.132
TTGATTGTCATCCATCTCTCTG | -0.525
TTCTCTATCTTGAACTGAGGAA | -0.416
TTCATAATTCTTCTCTATCTTG | -0.438
TAAGATTTGTGCATCATCCTTG | 1.22
TACTTAGAGGTCATTCGCCTTG | -0.685
TAATATTACGTCTAGTGTCTTC | -0.265

What follows are sequences tested against SERPINE2 in the same assay as above. Details: shRNA.

Sequence | sensor-assay potency score (higher = more potent)
TATTTTAGTGAATACATGCATT | -0.736
TTCCTCAGTACAGTGTTCCAGC | -0.117
TTAATATTTTACCAACTCCATT | -1.64
TTGATGAATCAAACATGTCAGT | -0.681
TTTAACAGAACTATGAAAGATG | -0.755
TTGTGCTACAGCTGTGAACTTG | -0.393
AACAGAAACACTTGCATCGAGT | -0.757
TATTTTTGCAAAATTTGCCTTT | -0.263
TTGTCAATCATATCCCTGGTTT | -0.515
TACAGTGTTCCAGCCATCCTGC | -0.935
TACAGCTGTGAACTTGGGCAGG | -0.9
ATTCTTAACAAACACGGCGTTA | -0.703
